High-throughput results: PubChem BioAssay, Small Molecule Screening Facility, UW Madison
This excerpt belongs to a sample that is enriched for hits.
RMI-FANCM inh: inhibitors of human RMI core complex binding to FANCM MM2 | Fluorescence polarization, RMI core complex with F-MM2 peptide; stronger effect = lower value | FP signal (polarization) at 33 µM | 70,000 compounds, 0.58% hits | AID 1159607; in the data active = FP signal below about 40
* marks the source's active call; other numbers are inactive results; ! = not active in a repeat.

SMILES	RMI-FANCM inh
Cc1ccc(C)c(-c2nnc(NC(=O)c3ccc(S(=O)(=O)N4CCc5ccccc54)cc3)o2)c1	18*
O=C(Nc1nc(-c2cc(Cl)sc2Cl)cs1)c1cccs1	61
Cc1nn(C)c(C(=O)O)c1[N+](=O)[O-]	57
Cc1cccc(CN2CCN(C(c3ccccc3)c3ccc(Cl)cc3)CC2)c1 (centres undefined)	66
Cc1ccc(C)c(S(=O)(=O)N=C2C=C(SCC(=O)O)C(=O)c3ccccc32)c1	67
Cc1noc(C)c1S(=O)(=O)N1CCC(C(=O)O)CC1	56
O=C(CSc1nc2ccccc2o1)N1CCOCC1	72
N#C/C(=C\c1cn[nH]c1-c1ccccc1)c1nc2ccccc2s1	68
O=c1c2ccccc2n(Cc2nc(-c3cccc(Cl)c3)no2)c(=O)n1CC1CCCO1 (centres undefined)	98
Cc1cc(C)c(C#N)c(N2CCN(c3ccccc3)CC2)n1	50
CCCS(=O)(=O)N1CCCc2cc(NS(=O)(=O)Cc3ccc(Cl)cc3)ccc21	72
COc1ccc(SCC(=O)Nc2ccc3c(c2)C(=O)N(C)C3=O)cc1	66
COc1ccc(-c2nn(-c3ccccc3)cc2CN(Cc2ccccc2)C(=O)/C=C/C(=O)O)cc1	61
Cc1ccc(N/C=C(\C#N)c2nc3ccccc3[nH]2)cc1	63
COC(=O)C1SC/C(=N/O)C1C(=O)OC (centres undefined)	50
CC(/C=C1\SC(=S)N(CC(=O)Nc2ccc(C(=O)O)c(O)c2)C1=O)=C\c1ccccc1	19*
CN1C(=O)/C(=C\C=C\c2ccccc2)SC1=S	59
Nc1ncnc(Cl)c1N	17*
C[C@]12CC[C@@H]3c4ccc(OS(=O)(=O)O)cc4CC[C@H]3[C@@H]1CCC2=O	33*!
COc1ccccc1-c1nnc(Nc2nc3ccc(F)cc3s2)o1	29*
O=C(Cc1ccccc1)NCCOc1ccc2nnc(-c3ccccc3)n2n1	69
CCN1CCC[C@H]1CNC(=O)c1cc(S(N)(=O)=O)ccc1OC	22*!
Cn1c(=O)c2cc(C(=O)N3CCc4ccccc43)sc2n(C)c1=O	68
O=C(Nc1cccc(Cl)c1)c1sccc1S(=O)(=O)N1CCN(c2ccccc2F)CC1	75
Cc1ccc(NC(=O)Cn2c(=O)n(Cc3ccc(F)cc3)c(=O)c3nccnc32)cc1	85
SMILES	RMI-FANCM inh
CCOc1ccc(-c2noc(CS(=O)(=O)c3cc(OC)ccc3OC)n2)cc1	84
CCN1C(=O)C2CC(C)=C(C)CC2C1=O (centres undefined)	29*
CSc1cccc(NC(=O)Cn2cccc(-c3nc(-c4ccc(Cl)cc4)no3)c2=O)c1	188
COc1ccc2nc(-c3ccc(OC)c(NC(=O)c4ccccc4C)c3)cn2n1	73
O=C(Nc1nc2c(s1)CCc1ccccc1-2)c1nc2ccccc2s1	58
O=C(CS(=O)(=O)c1cccs1)Nc1nccs1	65
O=C(NCc1ccc2[nH]c3c(c2c1)CCCC3)c1cccs1	45
O=C(Nc1ccc(Cl)cc1)c1cccc([N+](=O)[O-])c1C(=O)O	60
Cc1ccc(N(C(=O)Nc2ccc(Cl)cc2)C2=NCCC2)cc1C	53
COc1ccccc1C(=O)N1CCCC(c2nnc(CC(C)(C)C)o2)C1 (centres undefined)	61
CN(c1ccc(F)cc1)S(=O)(=O)c1ccsc1-c1nc(-c2ccccc2)no1	60
CC(=O)NCCn1ncc2c(=O)n(Cc3ccccc3C)cnc21	67
NC(=O)C1Cc2ccccc2N1C(=O)c1cccs1 (centres undefined)	53
CN1CCCN(C(c2ccccc2)c2ccc(Cl)cc2)CC1 (centres undefined)	-4*
NC(=O)SCC(=NS(=O)(=O)c1ccc(Cl)cc1)Nc1cccc2ccccc12	30*
c1ccc(Oc2cccc(Oc3ccccc3)c2)cc1	58
O=C(NCCCS(=O)(=O)N1CCN(c2ccccn2)CC1)c1ccc([N+](=O)[O-])o1	59
CNC(=S)N1CCN(C(=S)c2ccc(OC)cc2)CC1	63
O=C1CNC(=S)N1Cc1ccco1	51
CC1(C)COc2ccc(NC(=O)Cc3cccc4ccccc34)cc2NC1=O	68
Cn1c(=O)c2c(O)c(C=Nc3cccc([N+](=O)[O-])c3)c(=O)n(C)c2n(C)c1=O	28*
O=C(Cc1cccs1)NCc1ccc2[nH]c3c(c2c1)CCCC3	-1*
Cc1cc(NS(=O)(=O)c2ccc(NC(=O)c3ccc(Br)o3)cc2)no1	66
O=C(CCc1csc(NC(=O)Nc2ccccc2)n1)NCCc1c[nH]c2ccccc12	64
O=C(CSc1nc(SCC(=O)c2ccccc2)c2c3c(sc2n1)CCC3)c1ccccc1	79
Cc1ccc(C(=O)Nc2sc3c(c2-c2nc4ccccc4s2)CCN(C(C)C)C3)c(C)c1	36
Cc1cc(NS(=O)(=O)c2ccc(NC(=O)c3cc(Cl)ccc3[N+](=O)[O-])cc2)no1	53
